# Shown is part of a subset that was picked to be rich in the strongest signals.
# B1: Pwp5 DD (Candida glabrata) (protein)
# chain: MGSSHHHHHHSSGLVPRGSHMASANPVPLTNVCYFPEEYPRQAGFRAITAGLASTILQGSVDELLNYSGLSSLTTQQTTTTTPNFQLPTLPLPTNVYGLTVVPLYLLVQLQGYFVPPVSGQYTFSLENTDDAAIIFFGNPSAFPCGDLSAWPQASADDITVTDGTFPSRTLFLKAGVAYPMRISYYNSLGSGNLAVSFTDPGGTKRTNWNGYIWRYNSCSTCTYT
# Assays:
# Test in all cases: glycan array binding signal (z-score within array); higher = stronger binding
# Conditions in all cases: glycan notation: IUPAC condensed, linker removed; mutation: N130D
# [1] = biological target: Fuc(a1-2)Gal(b1-3)[Fuc(a1-4)]GlcNAc
# Method in brief: (§1)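 Columns mapping to the same glycan were averaged after glycan names were converted to IUPAC-condensed notation. The data come from 3228 arrays in the Consortium for Functional Glycomics database, limited to those with an available protein sequence. Binding is reported as a within-array Z-score averaged across arrays of one protein sequence and across linkers.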
# [2] = biological target: Fuc(a1-2)Gal(b1-4)GlcNAc(b1-2)Man(a1-3)[Fuc(a1-2)Gal(b1-4)GlcNAc(b1-2)Man(a1-6)]Man(b1-4)GlcNAc(b1-4)[Fuc(a1-6)]GlcNAc
# Method in brief: as §1
# [3] = biological target: Fuc(a1-2)Gal(b1-4)GlcNAc(b1-3)Gal(b1-4)GlcNAc(b1-3)Gal(b1-4)GlcNAc
# Method in brief: as §1
# [4] = biological target: Fuc(a1-2)[Gal(a1-3)]Gal(b1-3)GlcNAc(b1-3)GalNAc
# Method in brief: as §1
# [5] = biological target: Fuc(a1-2)[Gal(a1-3)]Gal(b1-4)GlcNAc(b1-3)GalNAc
# Method in brief: as §1
# [6] = biological target: Fuc(a1-2)[Gal(a1-3)]Gal(b1-4)[Fuc(a1-3)]GlcNAc(b1-3)GalNAc
# Method in brief: as §1
# [7] = biological target: Fuc(a1-2)[GalNAc(a1-3)]Gal(b1-4)GlcNAc(b1-6)GalNAc
# Method in brief: as §1
# [8] = biological target: Fuc(a1-3)[Gal(b1-4)]GlcNAc6S
# Method in brief: as §1
# Fuc(b1-3)GlcNAc = biological target: Fuc(b1-3)GlcNAc
# Method in brief: as §1
# [9] = biological target: Gal(a1-4)Gal(b1-4)GlcNAc(b1-3)Gal(b1-4)Glc
# Method in brief: as §1
# [10] = biological target: Gal(b1-3)[Fuc(a1-4)]GlcNAc(b1-3)Gal(b1-4)[Fuc(a1-3)]GlcNAc
# Method in brief: as §1
# [11] = biological target: Gal(b1-3)[Fuc(a1-4)]GlcNAc(b1-6)GalNAc
# Method in brief: as §1
# Gal(b1-4)GlcNAc(b1-2)Man = biological target: Gal(b1-4)GlcNAc(b1-2)Man
# Method in brief: as §1
# [12] = biological target: Gal(b1-4)GlcNAc(b1-2)Man(a1-6)[GlcNAc(b1-2)Man(a1-3)]Man(b1-4)GlcNAc(b1-4)GlcNAc
# Method in brief: as §1
# [13] = biological target: Gal(b1-4)GlcNAc(b1-3)Gal(b1-4)GlcNAc(b1-3)Gal(b1-4)GlcNAc(b1-2)Man(a1-3)[Gal(b1-4)GlcNAc(b1-3)Gal(b1-4)GlcNAc(b1-3)Gal(b1-4)GlcNAc(b1-2)Man(a1-6)]Man(b1-4)GlcNAc(b1-4)GlcNAc
# Method in brief: as §1
# [14] = biological target: Gal(b1-4)GlcNAc(b1-3)Gal(b1-4)GlcNAc(b1-3)Gal(b1-4)GlcNAc(b1-3)Gal(b1-4)GlcNAc(b1-3)Gal(b1-4)GlcNAc(b1-2)[Gal(b1-4)GlcNAc(b1-3)Gal(b1-4)GlcNAc(b1-3)Gal(b1-4)GlcNAc(b1-3)Gal(b1-4)GlcNAc(b1-3)Gal(b1-4)GlcNAc(b1-6)]Man(a1-6)[Gal(b1-4)GlcNAc(b1-3)Gal(b1-4)GlcNAc(b1-3)Gal(b1-4)GlcNAc(b1-3)Gal(b1-4)GlcNAc(b1-3)Gal(b1-4)GlcNAc(b1-2)Man(a1-3)]Man(b1-4)GlcNAc(b1-4)[Fuc(a1-6)]GlcNAc
# Method in brief: as §1
# [15] = biological target: Gal(b1-4)GlcNAc(b1-3)Gal(b1-4)GlcNAc(b1-3)[Gal(b1-4)GlcNAc(b1-3)Gal(b1-4)GlcNAc(b1-6)]GalNAc
# Method in brief: as §1
# [16] = biological target: Gal3S(b1-4)[Fuc(a1-3)]GlcNAc
# Method in brief: as §1
# Gal6S(b1-3)GlcNAc6S = biological target: Gal6S(b1-3)GlcNAc6S
# Method in brief: as §1
# [17] = biological target: GalNAc(a1-3)GalNAc(b1-3)Gal(a1-4)Gal(b1-4)GlcNAc
# Method in brief: as §1
# GalNAc(b1-3)GlcNAc = biological target: GalNAc(b1-3)GlcNAc
# Method in brief: as §1
# GalNAc3S(b1-4)GlcNAc3S = biological target: GalNAc3S(b1-4)GlcNAc3S
# Method in brief: as §1
# [18] = biological target: GlcNAc(a1-4)Gal(b1-4)GlcNAc(b1-3)Gal(b1-4)GlcNAc
# Method in brief: as §1
# [19] = biological target: GlcNAc(b1-3)[GlcNAc(b1-4)][GlcNAc(b1-6)]GlcNAc
# Method in brief: as §1
# [20] = biological target: Man(a1-2)Man(a1-2)Man(a1-3)Man
# Method in brief: as §1
# [21] = biological target: Man(a1-2)Man(a1-6)[Man(a1-3)]Man(a1-6)[Man(a1-2)Man(a1-2)Man(a1-3)]Man
# Method in brief: as §1
# [22] = biological target: Neu5Ac(a2-3)Gal(b1-3)GlcNAc(b1-6)GalNAc
# Method in brief: as §1
# Neu5Ac(a2-3)Gal(b1-4)Glc = biological target: Neu5Ac(a2-3)Gal(b1-4)Glc
# Method in brief: as §1
# [23] = biological target: Neu5Ac(a2-3)Gal(b1-4)GlcNAc(b1-2)Man
# Method in brief: as §1
# [24] = biological target: Neu5Ac(a2-3)Gal(b1-4)GlcNAc(b1-2)[Neu5Ac(a2-3)Gal(b1-4)GlcNAc(b1-6)]Man(a1-6)[Neu5Ac(a2-3)Gal(b1-4)GlcNAc(b1-2)Man(a1-3)][GlcNAc(b1-4)]Man(b1-4)GlcNAc(b1-4)GlcNAc
# Method in brief: as §1
# [25] = biological target: Neu5Ac(a2-3)Gal(b1-4)GlcNAc(b1-3)Gal(b1-3)GlcNAc
# Method in brief: as §1
# [26] = biological target: Neu5Ac(a2-3)Gal(b1-4)GlcNAc(b1-6)GalNAc
# Method in brief: as §1
# [27] = biological target: Neu5Ac(a2-3)Gal(b1-4)[Fuc(a1-3)]GlcNAc(b1-3)GalNAc
# Method in brief: as §1
# [28] = biological target: Neu5Ac(a2-6)Gal(b1-4)GlcNAc(b1-2)Man(a1-3)[GlcNAc(b1-4)][Neu5Ac(a2-6)Gal(b1-4)GlcNAc(b1-2)Man(a1-6)]Man(b1-4)GlcNAc(b1-4)GlcNAc
# Method in brief: as §1
# [29] = biological target: Neu5Ac(a2-6)Gal(b1-4)GlcNAc(b1-2)Man(a1-6)Man(b1-4)GlcNAc(b1-4)GlcNAc
# Method in brief: as §1
# [30] = biological target: Neu5Ac(a2-6)Gal(b1-4)GlcNAc(b1-3)Gal(b1-4)GlcNAc(b1-2)Man(a1-3)[Neu5Ac(a2-6)Gal(b1-4)GlcNAc(b1-3)Gal(b1-4)GlcNAc(b1-2)Man(a1-6)]GalNAc
# Method in brief: as §1
# [31] = biological target: Neu5Ac(a2-6)Gal(b1-4)GlcNAc(b1-6)GalNAc
# Method in brief: as §1
# [32] = biological target: Neu5Ac(a2-6)Gal(b1-4)GlcNAc(b1-6)[Gal(b1-3)]GalNAc
# Method in brief: as §1
# [33] = biological target: Neu5Ac(a2-8)Neu5Ac(a2-3)Gal(b1-4)Glc
# Method in brief: as §1
# [34] = biological target: Neu5Ac9Ac(a2-3)Gal(b1-4)GlcNAc
# Method in brief: as §1
binder,measurement,setting,value
B1,glycan array binding signal (z-score),[1],0.621
same,glycan array binding signal (z-score),[2],2.89
same,glycan array binding signal (z-score),[3],-1.56
same,glycan array binding signal (z-score),[4],-0.233
same,glycan array binding signal (z-score),[5],0.126
same,glycan array binding signal (z-score),[6],-0.895
same,glycan array binding signal (z-score),[7],-0.759
same,glycan array binding signal (z-score),[8],-0.328
same,glycan array binding signal (z-score),Fuc(b1-3)GlcNAc,-0.571
same,glycan array binding signal (z-score),[9],0.021
same,glycan array binding signal (z-score),[10],-0.574
same,glycan array binding signal (z-score),[11],4.76
same,glycan array binding signal (z-score),Gal(b1-4)GlcNAc(b1-2)Man,-0.513
same,glycan array binding signal (z-score),[12],3.33
same,glycan array binding signal (z-score),[13],3.2
same,glycan array binding signal (z-score),[14],3.61
same,glycan array binding signal (z-score),[15],-0.447
same,glycan array binding signal (z-score),[16],-0.734
same,glycan array binding signal (z-score),Gal6S(b1-3)GlcNAc6S,2.71
same,glycan array binding signal (z-score),[17],1.09
same,glycan array binding signal (z-score),GalNAc(b1-3)GlcNAc,-0.687
same,glycan array binding signal (z-score),GalNAc3S(b1-4)GlcNAc3S,3.21
same,glycan array binding signal (z-score),[18],0.377
same,glycan array binding signal (z-score),[19],-0.559
same,glycan array binding signal (z-score),[20],-0.413
same,glycan array binding signal (z-score),[21],-0.259
same,glycan array binding signal (z-score),[22],0.895
same,glycan array binding signal (z-score),Neu5Ac(a2-3)Gal(b1-4)Glc,-0.436
same,glycan array binding signal (z-score),[23],2.67
same,glycan array binding signal (z-score),[24],11.6
same,glycan array binding signal (z-score),[25],-0.723
same,glycan array binding signal (z-score),[26],0.366
same,glycan array binding signal (z-score),[27],3.63
same,glycan array binding signal (z-score),[28],3.92
same,glycan array binding signal (z-score),[29],0.32
same,glycan array binding signal (z-score),[30],0.149
same,glycan array binding signal (z-score),[31],0.08
same,glycan array binding signal (z-score),[32],-0.062
same,glycan array binding signal (z-score),[33],-0.613
same,glycan array binding signal (z-score),[34],-0.213
